The values that follow come from PubChem BioAssay (NCATS).

The structures appear in SMILES notation. Where “and” joins values, the source holds several entries; their conditions need not be identical. Equal values may be shown once. Records with an inconclusive call do not appear. Calls of active or inactive are those of the source. Unless noted, calls come from the whole dose curve; as a rule, active = well fitted curve in the direction sought with a large enough effect; inconclusive = small, poorly fitted or top-dose-only effect, or another doubt; inactive = no such curve, though single readings can be large; an effect the other way counts as inactive or inconclusive.

Experiment [1] is described as follows: AP1 Signaling Pathway (AID 357; active = well fitted curve in either direction with a large enough effect, not every such curve was filed as active;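 note: ME-180 reporter cells stimulated with EGF at its EC50 level; % is set by controls: 0 for no effect and ±100 for the full control effect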). The settings on record: ME-180 (cervical carcinoma) AP-1-bla reporter, EGF-induced, beta-lactamase ratio, 5 h; at 7.69 µM (top of the series) unless noted. The method, boiled down: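 A ratiometric CCF4 readout (405 nm excitation; 460 and 530 nm emission) quantified AP-1-driven beta-lactamase in ME-180 cells after 5 h with compound and EC50 EGF; AC50 values were derived for activators and inhibitors.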

For experiment [2], the target named is Cytochrome P450 1A2 (Homo sapiens) (UniProt P05177). Description: p450-cyp1a2 (AID 410; calls by dose curve; note: potency is the fitted concentration of half-maximal effect). The method, boiled down: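 20nM CYP1A2, 100uM Luciferin-ME (=Km), 100mM KPO4; cpd 10 min RT; +NADPH regen, 60 min RT; stop/detect 20 min; luminescence. Normalized to furafylline 57 uM = full inhibition.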
Experiment [3] is described as follows: NFAT Signaling Pathway (AID 444; active = well fitted curve in either direction with a large enough effect, not every such curve was filed as active;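 note: carbachol stimulus at about its EC50 of 1 µM final; % is set by controls: 0 for no effect and ±100 for the full control effect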). The settings on record: Jurkat NFAT-bla M1, carbachol, beta-lactamase ratio, 5 h; at 7.69 µM (top of the series) unless noted. The method, boiled down: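 Jurkat cells with NFAT-driven β-lactamase reporter and co-expressed M1 receptor, stimulated with carbachol (final 1 uM, ~EC50), compound titration, 5 h at 37 °C. CCF4 loaded 1 h at RT; 460/530 nm ratio gave %activity and AC50.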

Experiment [4] addresses Cytochrome P450 3A4 (Homo sapiens) (UniProt P08684). As to the kind of experiment: qHTS Assay for Inhibitors and Substrates of Cytochrome P450 3A4 (AID 884). Note: potency is the fitted concentration of half-maximal effect; nearly all actives have a fitted effect of over 50% in size. The method, boiled down: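 Luminescent readout of luciferin produced by CYP3A4 (20 nM) dealkylation of Luciferin-PPXE, 25 uM (its KM). NADPH-driven reaction ran 60 min at RT after 10 min compound preincubation; data scaled to 57 uM ketoconazole as 100% inhibition.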
(Quantitative high-throughput screening tests each substance at several concentrations.)

Experiment [5] has the same target. As to the kind of experiment: qHTS Assay for Activators of Cytochrome P450 3A4 (AID 885). Note: nearly all actives have a fitted effect of over 65% in size. The method, boiled down:
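CYP3A4 activity: Luciferin-PPXE O-dealkylation, 25uM substrate, 200mM KPO4, RT throughout. Read-out is luciferase luminescence; higher values reflect activation.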

The target in experiment [6] is Dual specificity protein kinase CLK4 (Homo sapiens) (UniProt Q9HAZ1). As to the kind of experiment: qHTS Assay for Inhibitors of CDC-like Kinase 4 (ADP-FP Assay) (AID 1795).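 Note: recombinant human CLK4 phosphorylating RS repeat peptide at 1 µM ATP; % is set by controls: 0 for no effect and ±100 for the full control effect; nearly all actives have a fitted effect of over 60% in size.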 The method, boiled down:
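Kinase activity was followed as ADP output, converted from fluorescence polarization with a calibration curve. Reactions ran one hour at low ATP (1 uM) with RS peptide substrate.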

Experiment [7] concerns the target Lysosomal acid glucosylceramidase (Homo sapiens) (UniProt P04062). As to the kind of experiment: Glucocerebrosidase-p2 (AID 348; in the data active = potency below about 10 µM; note: potency is the fitted concentration of half-maximal effect). The note with it: purified GBA, blue fluorogenic substrate, 40 min. The method, boiled down: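 Normal human glucocerebrosidase (0.2 nM) with blue fluorogenic substrate (80 uM final) in citrate/phosphate pH 5.9 with 10mM sodium taurocholate, 0.01% tween-20; 40 min RT, NaOH/glycine stop; fluorescence Ex 365/Em 440; AC50 from a titration from 0.6 nM upwards.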

Experiment [8] addresses Glutathione peroxidase 1 (Homo sapiens) (UniProt P07203). Description: Primary qHTS Assay for Inhibitors of Recombinant Selenoprotein Glutathione Peroxidase 1 (GPX1) (AID 1845191). Note: nearly all actives have a fitted effect of over 65% in size. The method, boiled down:
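GR-coupled readout: NADPH consumption tracked by fluorescence, ex 340/em 450 nm, at t=0 and after 15 min at RT. Final mix 10 nM GPX1, 1 mM GSH, 0.5 mM CHP, 0.5 mM NADPH, 100 nM GR, 0.01% BSA, following 30 min enzyme–compound preincubation.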

The nature of experiment [9]: Cell Viability - Hek293 (AID 427;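 active = compounds whose dose-response curve shows a full or clear partial loss of cell viability, called from curve shape rather than a numeric limit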;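 note: potency is the fitted concentration of half-maximal effect; cells exposed to compound for 40 hours at 37 °C before reading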). The note with it: qHTS. A digest of the protocol:
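Luminescent ATP read-out (CellTiter-Glo, 20 min RT) after 40 hr compound exposure at 37 °C in complete medium. Signal normalized to DMSO (basal) and 100 uM tamoxifen (100% inhibition); concentration-response fitted with the standard Hill equation to give AC50.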

Experiment [10] can be described thus: qHTS Assay for Identification of Small Molecule Inducers of Hypoxia Response (AID 2120; active = well fitted curve in the direction sought with a large enough effect in the signal ratio, with a control signal flat, not every such curve was filed as active; the % refers to the signal ratio; note: 0% is about no effect). The method, boiled down:
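Read-out: CCF4 FRET emission ratio 460nm/530nm (excitation 405nm), converted to %Activity, with AC50 fitted across a compound titration. ME-180 cells carried an HRE-driven beta-lactamase reporter; compound exposure 17 h, 37 degrees C.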

The nature of experiment [11]: qHTS assay for small molecule antagonists of retinoid X receptor alpha signaling (AID 588546; active = well fitted inhibition curve with a large enough effect in the signal ratio, with a control signal flat, not every such curve was filed as active; the % refers to the signal ratio;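 note: cells stimulated with 9-cis-retinoic acid as agonist; % is set by controls: 0 for no effect and ±100 for the full control effect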). The settings on record: HEK293T RXRa-UAS-bla, beta-lactamase ratio, antagonist mode; measured here: W530 green channel, cytotoxicity proxy. A digest of the protocol:
(§1)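 Beta-lactamase reporter inhibition, read as CCF4 fluorescence ratio (ex 405, em 460/530 nm) after 2 h at RT. HEK293T UAS-bla cells, 2500/well, were stimulated with 9-cis-RA at 500 or 100 nM final alongside test compound for 18 h at 37 C.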

For experiment [12], the target named is Retinoic acid receptor RXR-alpha (Homo sapiens) (UniProt P19793). Described as above. The note with it: HEK293T RXRa-UAS-bla, beta-lactamase ratio, antagonist mode. The method, boiled down:
as §1

The nature of experiment [13]: qHTS assay for environmental chemicals that activate the Aryl hydrocarbon Receptor (AhR) signaling pathway (AID 651777). Note: % of control where 0% means no effect; nearly all actives have a fitted effect of over 15% in size. The note with it: 1A2-DRE human hepatoma cells, luciferase, 24 h; activation: stronger effect = higher value. The method, boiled down:
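Quantitative HTS in stably transfected human liver-derived cells whose luciferase gene sits downstream of the CYP1A2 promoter and dioxin response element. After 24 hr exposure at 37 C, One-Glo luminescence was measured.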

Experiment [14] is described as follows: qHTS assay for small molecule agonists of the antioxidant response element (ARE) signaling pathway measured by Nrf2-dependant transcriptional activity - cell viability counter screen (AID 720653; active = well fitted curve in the direction sought with a large enough effect in the repeat runs; an effect the other way counts as inactive or inconclusive; note: % is set by controls: 0 for no effect and ±100 for the full control effect). The note with it: ARE-bla HepG2 viability, CellTiter-Glo ATP luminescence, 16 h; max response: stronger effect = lower value. A digest of the protocol: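 ARE-bla HepG2 cells treated with compounds for 16 h at 37C; this counter screen measures viability as intracellular ATP by CellTiter-Glo luminescence after 30 min at room temperature.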

Experiment [15] in a line: qHTS assay for cell viability of the p53RE-bla HCT-116 cell line (AID 743292). Note: % is set by controls: 0 for no effect and ±100 for the full control effect; nearly all actives have a fitted effect of over 55% in size. A digest of the protocol:
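Viability of compound-treated p53RE-bla HCT-116 cells is taken from ATP-dependent luciferase luminescence. Treatment lasts 16 h at 37 C after a 5 h settling period; detection follows 30 min at room temperature.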

Chain of Cytochrome P450 1A2 (Homo sapiens) (P05177 whole entry, looked up): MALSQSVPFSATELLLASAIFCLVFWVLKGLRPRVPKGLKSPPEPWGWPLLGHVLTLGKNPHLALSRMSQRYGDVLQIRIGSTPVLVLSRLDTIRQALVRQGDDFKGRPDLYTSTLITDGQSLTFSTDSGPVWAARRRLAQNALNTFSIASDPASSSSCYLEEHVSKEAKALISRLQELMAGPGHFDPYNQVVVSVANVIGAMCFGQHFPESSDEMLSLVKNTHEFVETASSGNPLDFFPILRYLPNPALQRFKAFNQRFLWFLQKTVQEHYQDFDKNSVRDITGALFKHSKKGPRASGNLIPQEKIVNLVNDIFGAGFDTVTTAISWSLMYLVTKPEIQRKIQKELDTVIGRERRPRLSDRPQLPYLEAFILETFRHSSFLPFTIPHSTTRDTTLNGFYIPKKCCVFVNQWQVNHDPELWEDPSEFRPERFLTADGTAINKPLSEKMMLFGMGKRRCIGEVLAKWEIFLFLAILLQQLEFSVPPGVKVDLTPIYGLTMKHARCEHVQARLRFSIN
Chain of Cytochrome P450 3A4 (Homo sapiens) (P08684 whole entry, looked up): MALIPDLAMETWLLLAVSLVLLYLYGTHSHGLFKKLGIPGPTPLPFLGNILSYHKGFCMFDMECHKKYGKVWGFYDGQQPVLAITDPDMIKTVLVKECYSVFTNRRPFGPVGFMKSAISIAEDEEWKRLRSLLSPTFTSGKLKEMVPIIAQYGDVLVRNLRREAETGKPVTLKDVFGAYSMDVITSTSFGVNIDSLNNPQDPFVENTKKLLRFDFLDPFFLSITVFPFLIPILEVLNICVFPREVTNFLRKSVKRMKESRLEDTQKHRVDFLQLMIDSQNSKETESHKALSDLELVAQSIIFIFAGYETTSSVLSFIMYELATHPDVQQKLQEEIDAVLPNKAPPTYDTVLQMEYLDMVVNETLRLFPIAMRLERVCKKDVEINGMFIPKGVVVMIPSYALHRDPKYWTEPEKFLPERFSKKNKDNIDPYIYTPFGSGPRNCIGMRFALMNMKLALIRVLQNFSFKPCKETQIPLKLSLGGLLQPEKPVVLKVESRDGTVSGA
Chain of Dual specificity protein kinase CLK4 (Homo sapiens) (Q9HAZ1 whole entry, looked up): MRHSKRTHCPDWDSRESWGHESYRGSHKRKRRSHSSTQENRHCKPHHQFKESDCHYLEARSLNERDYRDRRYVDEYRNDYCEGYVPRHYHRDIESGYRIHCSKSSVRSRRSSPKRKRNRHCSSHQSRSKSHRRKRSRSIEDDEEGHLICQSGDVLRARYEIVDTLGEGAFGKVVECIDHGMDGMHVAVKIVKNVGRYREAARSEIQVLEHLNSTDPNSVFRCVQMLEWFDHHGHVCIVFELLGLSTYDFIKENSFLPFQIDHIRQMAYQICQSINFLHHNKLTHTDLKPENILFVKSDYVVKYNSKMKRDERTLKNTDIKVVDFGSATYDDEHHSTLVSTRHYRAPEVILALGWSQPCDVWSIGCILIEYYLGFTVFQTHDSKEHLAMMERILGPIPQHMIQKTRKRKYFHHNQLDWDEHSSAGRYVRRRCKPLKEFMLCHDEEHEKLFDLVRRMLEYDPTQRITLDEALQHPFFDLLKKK
Chain of Retinoic acid receptor RXR-alpha (Homo sapiens) (P19793 whole entry, looked up): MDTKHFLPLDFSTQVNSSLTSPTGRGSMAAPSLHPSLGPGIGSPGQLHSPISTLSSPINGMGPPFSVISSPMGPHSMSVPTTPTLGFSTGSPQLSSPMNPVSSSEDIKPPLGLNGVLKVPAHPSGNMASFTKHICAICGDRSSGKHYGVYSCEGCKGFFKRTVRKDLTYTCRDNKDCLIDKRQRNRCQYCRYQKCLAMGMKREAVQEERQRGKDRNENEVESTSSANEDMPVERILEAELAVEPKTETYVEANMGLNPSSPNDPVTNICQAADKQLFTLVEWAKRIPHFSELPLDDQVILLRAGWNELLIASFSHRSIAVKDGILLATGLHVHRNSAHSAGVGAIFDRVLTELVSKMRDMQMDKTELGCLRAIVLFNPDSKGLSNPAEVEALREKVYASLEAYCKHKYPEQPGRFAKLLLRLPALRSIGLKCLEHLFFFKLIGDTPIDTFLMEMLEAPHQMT
Chain of Lysosomal acid glucosylceramidase (Homo sapiens) (P04062 whole entry, looked up): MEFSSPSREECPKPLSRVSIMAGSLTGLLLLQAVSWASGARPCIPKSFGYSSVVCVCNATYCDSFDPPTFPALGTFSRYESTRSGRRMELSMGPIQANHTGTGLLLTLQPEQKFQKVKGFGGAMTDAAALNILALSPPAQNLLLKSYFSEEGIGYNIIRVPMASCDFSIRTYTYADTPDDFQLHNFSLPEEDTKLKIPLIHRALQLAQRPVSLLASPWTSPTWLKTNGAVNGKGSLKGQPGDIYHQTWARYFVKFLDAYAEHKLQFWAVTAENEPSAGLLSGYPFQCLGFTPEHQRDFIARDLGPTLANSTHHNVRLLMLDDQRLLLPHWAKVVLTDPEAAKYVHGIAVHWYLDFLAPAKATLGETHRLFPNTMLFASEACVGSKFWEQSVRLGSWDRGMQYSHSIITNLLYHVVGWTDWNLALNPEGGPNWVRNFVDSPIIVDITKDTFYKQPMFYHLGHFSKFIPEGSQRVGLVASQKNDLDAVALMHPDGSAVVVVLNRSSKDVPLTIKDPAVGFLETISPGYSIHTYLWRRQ
Chain of Glutathione peroxidase 1 (Homo sapiens) (P07203 whole entry, looked up): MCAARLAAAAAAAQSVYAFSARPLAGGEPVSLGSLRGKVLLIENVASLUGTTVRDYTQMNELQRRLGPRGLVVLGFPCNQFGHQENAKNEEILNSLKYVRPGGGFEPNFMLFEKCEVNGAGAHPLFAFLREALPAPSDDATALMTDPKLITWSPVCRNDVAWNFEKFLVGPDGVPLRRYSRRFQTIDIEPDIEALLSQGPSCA

As for `CN(C)c1nc(-c2cccc(NS(C)(=O)=O)c2)nc2ccccc12`, the activity change, negative = inhibition in experiment [1] is 11.2% (inactive); in experiment [3] it was 10.8% (inactive). The Potency in experiment [2] was 0.501 µM (active); in experiment [4] it was 6.31 µM (active). In [5], the result was inactive. The Potency entry in experiment [6] was “inactive”.
Regarding `Cc1nc2cnc(N3CCOCC3)nc2n(CCc2ccccc2)c1=O`, the activity change, negative = inhibition is 3.7% (inactive) in experiment [1] and 15.3% (inactive) in [3]. Further, in experiment [6], the Potency entry is “inactive”.
Take `COc1ccccc1CNc1nc(-c2ccc(C(=O)N(C)C)cc2)nc2ccccc12`: the Potency in [7] was > 11.4 µM (inactive). For the same compound, the activity change, negative = inhibition in experiment [3] was -1.92% (inactive). In addition, in [6], the Potency entry was “inactive”.
With `CC(C)C(=O)SCCCCCCC(=O)Nc1nc(-c2ccccc2)cs1`, in [8], the Potency entry is “inactive”.
As to `CN1C2CC[C@@H]1CC(OC(=O)[C@H](CO)c1ccccc1)C2` (some centres undefined), the Potency result in [8] was “inactive”.
For the compound `COc1ccccc1CNc1ncnc2ccc(-c3ccc(C(=O)N(C)C)cc3)cc12`, in experiment [2], the Potency was 12.6 µM (active). Moreover, the activity change, negative = inhibition in experiment [3] was 14.5% (inactive). For the same compound, the call in [5] was inactive. Also, the Potency result in experiment [6] is “inactive”.
Turning to `Cc1ccccc1-c1ccc2ncnc(NCCN3CCOCC3)c2c1`, the activity change, negative = inhibition in experiment [1] was 13.8% (inactive); in experiment [3], -0.729% (inactive). Besides, in [6], the Potency entry is “inactive”.
For the compound `CCCCCCCCCCCC(=O)O`, the Potency in [9] was > 92 µM (inactive). Further, the outcome in [10] was inactive. The max response in [11] was 24.4% and 28.8%; in experiment [12], -14.3% (inactive) and -10.1% (inactive); in [14], 8.32% (inactive) and -0.379% (inactive). In addition, the activation in experiment [13] is 0.903% (inactive) and 1.44% (inactive). The Potency entry in [15] was “inactive”.
On to `CN1CCN(c2nc(-c3ccoc3)nc3ccccc23)CC1`, for which the Potency in experiment [7] was > 11.4 µM (inactive); in [2], 1.26 µM (active). Further, the activity change, negative = inhibition in experiment [1] was 6.84% (inactive); in experiment [3] it was -2.81% (inactive). Moreover, the result in [5] was inactive. In experiment [6], the Potency result is “inactive”.
